Only a sample is shown.
aSyn UTR act: Activators working through SNCA 5'UTR binding (MLPCN) | 7.1% of 300,000 active | activity score, % (tested at 7.5 µM), hits read low | alpha-synuclein 5'UTR reporter, activators screen | AID 1814; in the data active means activity score below about -60%
* hit, by the source's call.

SMILES	aSyn UTR act
Cc1cc(C)cc(NC(=O)Nc2ccc(N3CCCCC3)cc2)c1	-153.0*
COc1cccc(Nc2ncnc3sccc23)c1	-118.2*
Clc1ccc(-n2nnc(-c3cccnc3)n2)cc1Cl	-156.9*
CCCCc1nc2cc(C(=O)N3CCCCC3C(=O)OC)ccc2o1 (configuration not stated)	-98.2*
CCC(Sc1nc2ccccc2c(=O)[nH]1)C(=O)Nc1ccc(C(C)=O)cc1 (configuration not stated)	-79.1*
CCCCCOc1ccc(CSc2n[nH]c(C)n2)cc1	-171.1*
O=C(Nc1ccc(NC(=O)c2ccco2)cc1)c1cnccn1	-67.0*
Cc1ccc(N/N=C/c2ccncc2)cc1	-120.4*
Cc1ccccc1SCCNC(=O)c1ccccc1Br	-106.6*
OC(CNCCc1ccccc1)COc1ccc(OCC(O)CNCCc2ccccc2)cc1 (configuration not stated)	107.5
C/C(=N\OCC(=O)NCC(F)(F)F)c1cc2ccccc2o1	-75.6*
Cc1ccccc1/C=N\NC(=O)c1ccccc1-n1cccc1	-65.4*
Cn1cc(SCC(=O)Nc2nccs2)c2ccccc21	-165.1*
O=Nc1c(-c2c(O)[nH]c3cc(Br)ccc23)[nH]c2ccccc12	76.6
c1c2c(cc3sc(N4CCOCC4)nc13)OCO2	-64.4*
O=C(NCc1ccco1)c1ccc(-c2cccc(Cl)c2)o1	-73.8*
COC(=O)c1ccc2c(c1)C(C)(C)C(/C=C/c1ccc(OC)c(OC)c1OC)=[N+]2C	101.6
Cc1ccc(NC(=O)c2ccc3nc(N4CCOCC4)sc3c2)c(Cl)c1	-67.5*
Cc1ccccc1C(=O)NC(=S)Nc1ncccn1	-66.2*
CC(=O)OCCc1c2ccccc2c(CCCN(C)C)c2ccccc12	103.3
O=C(NCc1cccs1)c1csc2ccccc12	-61.7*
Cc1onc(-c2ccccc2Cl)c1C(=O)N1CCN(c2cccc(Cl)c2)CC1	67.3
O=C(NC(=S)Nc1ccc(N2CCOCC2)cc1)c1cccc(Cl)c1	-72.2*
CC(=O)N(C)c1ccc(NC(=O)c2ccco2)cc1	-80.0*
O=C(Nc1cccc(-c2cnc3ccccc3n2)c1)c1ccco1	-80.0*
SMILES	aSyn UTR act
CC[C@@]1(O)C(=O)OCc2c1cc1n(c2=O)Cc2cc3c(N)cccc3nc2-1	102.5
COc1ccc(OC)c(S(=O)(=O)ON2C(=O)c3ccccc3C2=O)c1	-90.3*
Cc1ccc(/C=N\Nc2nc3ccc(Cl)cc3[nH]2)o1	-192.3*
O=C1CCC/C(=N\NC(=O)c2ccc(COc3ccccc3-c3ccccc3)cc2)C1	-71.2*
Cc1cccc(NC(=O)c2ccc3ccccc3n2)c1C	-67.5*
C=CCSc1ncnc2c1oc1nc3c(cc12)COC(C)(C)C3	-140.7*
CCN(CC)CCN(C(=O)c1cc2c(ccc3ccccc32)oc1=O)c1nc2cc3c(cc2s1)OCCO3	78.2
N=C1SCC(=O)N1c1nc(-c2ccccc2)cs1	-159.5*
Cc1cccc(C(=O)N2CCc3cc(-c4nc(NC(=O)CN5CCCC5)sc4C)ccc32)c1	-71.2*
N#C/C(=C\c1ccc([N+](=O)[O-])cc1)c1nc(C2CC2)cs1	-83.8*
COc1ccc(-c2nnc(-c3ccc(N)cc3)o2)cc1	-112.6*
Cc1ccc(NC(=O)CNCc2ccccc2)c(Br)c1	-68.1*
O=C(Nc1nc(-c2cc3ccccc3o2)cs1)c1ccc(S(=O)(=O)N2CCCC2)cc1	-67.6*
CCOCC(=O)Nc1nnc(C2CCCCC2)s1	-123.2*
C/C(=N/NC(=O)c1cccs1)c1ccc(N2CCOCC2)cc1	-65.8*
Clc1ccc(-c2ccc(CNCC3CCCO3)o2)cc1 (configuration not stated)	-67.4*
Cc1ccc(NC(=O)OCc2cc(-c3ccccc3)on2)cc1	-92.8*
Nc1c(C(=O)c2cccs2)oc2ccccc12	-98.9*
NC(=NCCCCCCN=C(N)/N=C(\N)Nc1ccc(Cl)cc1)/N=C(\N)Nc1ccc(Cl)cc1	96.1
CC1=Nc2ccccc2/C1=C/c1sc(=N)n(-c2nccs2)c1O	62.5
O=c1nc(/C=C/c2cc([N+](=O)[O-])ccc2Cl)cc(C(F)(F)F)[nH]1	-67.1*
COC(=O)c1c(-c2ccccc2)csc1NC1=NS(=O)(=O)c2ccccc21	-121.5*
Cc1ccc(-n2c(C)c(C)c3c(NCCCO)ncnc32)cc1	-164.9*
CCCc1ccc(-c2cc(C(=O)Nc3ccc([N+](=O)[O-])cn3)c3ccccc3n2)cc1	-90.3*
CCN(CC)CCNC(=O)c1cc2c(=O)n(C)c3ccccc3c2s1	-70.2*
SMILES	aSyn UTR act
COc1ccc(/C(C)=N/Nc2ccc(C(=O)O)cc2)cc1OC	-137.3*
Cn1c(C(=O)NCCC2=CCCCC2)cc2c(=O)n3ccccc3nc21	-70.2*
O=C(Nc1nccc(-c2cccs2)n1)c1cccs1	-91.8*
Cc1ccc(O)c(Nc2ncnc3ccccc23)c1	-95.5*
COc1ccc2c(C)nc(Nc3nc(-c4ccccc4)cc(=O)[nH]3)nc2c1	-635.1*
COc1ccc(NC(=O)CCOc2ccccc2)cc1	-125.7*
Nc1cc(C(F)(F)F)ccc1OCC1CCCO1 (configuration not stated)	-90.9*
O=C(Nc1ccc2c(c1)OCCO2)c1cccnc1	-141.1*
Oc1ccccc1/C=N/NC(=S)NC1CC2CCC1C2 (configuration not stated)	-83.0*
Oc1[nH]c2ccccc2c1N=Nc1nncc2ccccc12	-62.2*
O=C(Nc1ccncc1)c1ccc2c(c1)OCCO2	-67.8*
CC(=O)CN1Cc2ccccc2/C1=N\C(=O)Nc1ccccc1	-72.6*
Cc1ncc(/C=C2\C(=O)Nc3ccccc32)[nH]1	-104.2*
Cn1c(O)c(N=Nc2nc(-c3ccccc3)cs2)c2ccccc21	-126.2*
Cc1ccc(NC(=O)c2ccc([N+](=O)[O-])cc2Cl)nc1	-119.2*
C=C(C)CSc1nnc(-c2ccc(OC)cc2)n1N	-102.7*
COc1ccc(N2CCN(c3nccs3)CC2)cc1	-153.7*
CN1CCN(C(c2ccc(Cl)cc2)c2cc(Cl)c3cccnc3c2O)CC1 (configuration not stated)	77.1
CN1C(=O)C2(Oc3ccccc3C3CC(c4ccccc4)=NN32)c2ccccc21 (configuration not stated)	-163.7*
O=C(CSc1ccccc1)Nc1ccc(N2CCOCC2)c(F)c1	-99.4*
Cc1nc(-c2noc(-c3ccccc3Cl)n2)c(C(F)(F)F)o1	-142.4*
Cn1c(SCc2ccccc2)nnc1-c1ccc2c(c1)OCO2	-191.8*
CC(=O)c1sc(NC(=O)c2cccs2)nc1C	-98.5*
COc1ccc(NC(=O)c2cc3ccccc3cc2OC)cc1OC	-70.2*
CCOc1ccccc1C1CC(=O)Nc2cc3c(cc21)OCO3 (configuration not stated)	66.1
SMILES	aSyn UTR act
COc1cc(C=O)ccc1OCc1cccc(Br)c1	-151.6*
CC(C)CNc1nc(N)c([N+](=O)[O-])c(NCC2CCCO2)n1 (configuration not stated)	51.0
COc1ccc2nc(Nc3nc(CSc4nc5ccccc5[nH]4)cc(=O)[nH]3)nc(C)c2c1	102.6
Cc1ccc(NC(=O)c2ccc(CSc3ccccn3)cc2)cc1	-92.9*
COc1cccc(OCc2nnc(-c3cccs3)o2)c1	-141.8*
O=C(Nc1nccs1)c1ccccc1N=Cc1ccccc1	-84.1*
COc1ccc(-c2nnc(SC)o2)c(OC)c1	-85.2*
COc1cccc(NC(=O)c2ccc(OC(F)(F)F)cc2)c1	-153.2*
Cc1ccc(NC(=O)c2cc3ccccc3oc2=O)cc1S(=O)(=O)N(C)C	72.9
O=C(CCCc1nc(-c2ccccc2Cl)no1)NC1CCCC1	98.8
Cc1cccc(C(=O)NC2=NCCS2)c1	-56.3*
CC(C)N1C(=O)/C(=C/c2nc3ccccc3c(=O)n2-c2ccccc2)c2ccccc21	-66.5*

Screening results: PubChem, Broad Institute
